TDP1 block – qHTS Assay for Inhibitors of Tyrosyl-DNA Phosphodiesterase (TDP1). recombinant TDP1, AlphaScreen DNA substrate cleavage. hit rate 0.28% among 350,000. Potency, µM (highest dose often 130 µM), for the others: at the top dose activity change, negative = inhibition, actives largely listed as inhibitors; note: potency is the fitted concentration of half-maximal effect; % is set by controls: 0 for no effect and ±100 for the full control effect; nearly all actives have a fitted effect of over 40% in size
Target sequence (Q9NUW8 whole entry, looked up): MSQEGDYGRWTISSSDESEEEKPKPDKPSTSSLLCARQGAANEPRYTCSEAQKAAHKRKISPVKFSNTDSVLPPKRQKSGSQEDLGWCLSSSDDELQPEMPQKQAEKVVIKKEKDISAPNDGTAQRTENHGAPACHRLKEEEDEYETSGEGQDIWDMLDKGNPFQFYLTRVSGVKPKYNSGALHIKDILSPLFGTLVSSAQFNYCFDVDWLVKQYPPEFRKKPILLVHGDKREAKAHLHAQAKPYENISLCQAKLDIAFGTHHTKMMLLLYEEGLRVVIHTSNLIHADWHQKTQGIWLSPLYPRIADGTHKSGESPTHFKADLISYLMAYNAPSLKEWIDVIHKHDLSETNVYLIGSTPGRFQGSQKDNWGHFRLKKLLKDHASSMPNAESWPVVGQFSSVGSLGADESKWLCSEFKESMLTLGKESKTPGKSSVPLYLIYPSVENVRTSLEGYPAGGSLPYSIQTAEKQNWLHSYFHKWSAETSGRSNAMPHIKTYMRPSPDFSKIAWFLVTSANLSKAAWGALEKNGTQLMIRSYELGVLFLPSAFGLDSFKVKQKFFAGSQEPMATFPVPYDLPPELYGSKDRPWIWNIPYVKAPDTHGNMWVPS
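AlphaScreen read-out: signal falls as enzyme removes the 3' tyrosine-FITC from a 5'-biotinylated DNA oligo (15 nM, 5 min, RT). Enzyme was E. coli-made recombinant Tdp1 at 1 nM, exposed to compound for 15 min beforehand; beads 10 ug/ml, 10 min.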
TDP1 cell noCPT – qHTS for Inhibitors of human tyrosyl-DNA phosphodiesterase 1 (TDP1): qHTS in cells in absence of CPT; DT40 Tdp1-/- hTDP1 cells, no CPT, ATP luminescence, 48 h; Potency, µM (highest dose often 46.2 µM), for inactives: at the highest dose activity change, negative = growth inhibition, actives largely listed as inhibitors; hit rate 15% among 420,000; note: potency is the fitted concentration of half-maximal effect; % is set by controls: 0 for no effect and ±100 for the full control effect; nearly all actives have a fitted effect of over 55% in size
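No-CPT arm: Tdp1-/-;hTDP1 DT40 cells (400/well) plus compounds, incubated ≥48 hr at 37 °C. Readout CellTiter-Glo luminescence.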
miR-21 act – qHTS Assay for Modulators of miRNAs and/orActivators of miR-21 | AID 2288, 2010 | HeLa miR-21 FLuc reporter, luciferase, 48 h | Potency, µM (highest dose often 38.3 µM), without a hit: top-dose activity change, positive = activation, usual class: activators | 340,000 tested, under 10 active;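 note: % of control where 0% means no effect; miR-21 action dims this reporter so a rising signal means less miR-21 action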
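HeLa cells endogenously expressing miR-21, stably carrying CMV-driven firefly luciferase with a downstream miR-21 binding site, 2000 cells/well. Titrations up to approximately 40 uM, 48 hours; luciferase luminescence read.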
TDP1 cell CPT – qHTS for Inhibitors of human tyrosyl-DNA phosphodiesterase 1 (TDP1): qHTS in cells in presence of CPT; AID 686979, 2013; Potency, µM (series often up to 46.2 µM), for the others: top-dose activity change, negative = growth inhibition, hits mostly inhibitors; hit rate 12% among 420,000; chicken DT40 Tdp1-/-;hTDP1 cells + 20 nM CPT, ATP luminescence, 48 h; note: potency is the fitted concentration of half-maximal effect; % is set by controls: 0 for no effect and ±100 for the full control effect; nearly all actives have a fitted effect of over 55% in size
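Chicken DT40 Tdp1-/- cells stably complemented with human TDP1 were seeded at 400 cells/well in medium containing 20 nM camptothecin, exposed to pin-transferred compounds, and grown at 37 °C for at least 48 hr. Viability was read as ATP luminescence.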
uPA generation – qHTS for Inhibitors of Cell Surface uPA Generation. cell surface uPA generation assay, qHTS. hit rate 0.31% among 330,000. Potency, µM (top dose mostly 38.3 µM), for the others: at the top dose activity change, negative = inhibition, actives largely listed as inhibitors; active = well fitted inhibition curve with a large enough effect; inconclusive = small, poorly fitted or top-dose-only effect; inactive = no such curve, though single readings can be large or run the other way; tested in mouse RAW 264.7 cells; note: potency is the fitted concentration of half-maximal effect; % is set by controls: 0 for no effect and ±100 for the full control effect; nearly all actives have a fitted effect of over 55% in size
* = called active by the depositor; ? = inconclusive; . = no result given; ! = a repeat was not active; [ ] = another dose, or the depositor's remark. Shown are actives, neighbours in structure and some others; about 16% of the full set was active somewhere. Unless noted, calls come from the whole dose curve; as a rule, active = well fitted curve in the direction sought with a large enough effect; inconclusive = small, poorly fitted or top-dose-only effect, or another doubt; inactive = no such curve, though single readings can be large; an effect the other way counts as inactive or inconclusive.

SMILES	TDP1 block	TDP1 cell noCPT	miR-21 act	TDP1 cell CPT	uPA generation
Clc1ccccc1CSc1nc(NCCc2ccccc2)c2ccccc2n1	-4%	13µM*	2%	?	.
CCCCN1C(=O)C(O)(c2c(C)[nH]c3ccccc23)c2cc(Br)ccc21 (stereo not drawn)	7%	4.1µM*	?	5.8µM*	.
COc1ccccc1OCCNc1nc2c(c(=O)n(C)c(=O)n2C)n1C	-2%	18µM*	-2%	29µM*	1%
CCCCCCNC(=O)N1C/C=C\C(c2ccc(OC)cc2)N(Cc2ccc(F)cc2)C(=O)C1 (stereo not drawn)	4%	23µM*	10%	?	15%
O=C(O)c1cccc(NC(=O)c2cn(-c3ccccc3)nc2-c2ccc(F)cc2)c1	.	-3%	-27%	-1%	-1%
CN(C)S(=O)(=O)c1cccc(C(=O)N(Cc2ccc(F)cc2)Cc2ccco2)c1	9%	?	1%	?	0%
COc1ccc(OCCN2CCC(C(=O)NC(c3ccccn3)c3ccccc3OC)CC2)cc1 (stereo not drawn)	.	-20%	.	?	.
COc1ccc(S(=O)(=O)c2nnn(-c3cc(Cl)c(OC)cc3OC)c2C)cc1	-2%	-19%	13%	-4%	.
C#CCNC(=O)C[C@@H]1C[C@@]2(C(=O)OCC)CCCC=C2N(CCCCCCCC)C1=O	.	13µM*	.	16µM*	.
O=C(Nc1ccc2c(c1)Cc1cc([N+](=O)[O-])ccc1-2)C(F)(F)F	.	6.5µM*	.	?	-1%
CC1(C)CC2CC(C)(CN2C(=O)c2cc(-c3ccc(O)cc3)on2)C1 (stereo not drawn)	13%	?	1%	-14%	1%
Cc1cc2sc(C(=O)O)c(C)c2s1	2%	4%	0%	-10%	3%
CCOC(=O)C1=C(C)NC(C)=C(C(=O)OCC)C1C(=O)OCC(=O)N1c2ccccc2CC1C (stereo not drawn)	8%	18µM*	4%	?	2%
CC(C)CC(=O)n1sc(NC(=O)c2ccccc2)nc1=O	5%	21µM*	-1%	15µM*	-5%
Cc1cc(C)nc(N/N=C/c2ccc(Cl)cc2)n1	.	-1%	-15%	-15%	-2%
Cc1cc(CNC(=O)c2cnn(-c3ncc4c(n3)-c3ccccc3CCC4)c2C2CC2)on1	.	?	.	-6%	.
Cn1nnnc1SCCCNCc1ccc(-c2ccc(Br)cc2)o1	-3%	?	-4%	21µM*	.
CC(C)(CN1CCNCC1)NS(=O)(=O)c1ccc(Cl)cc1	3%	?	.	23µM*	?
COc1cccc(CC(=O)n2nc(N)c3cc4ccc(OC)cc4nc32)c1	3%	-27%	11%	-10%	70%
CN(C)c1ccc(NC(=O)CC2NCCNC2=O)cc1 (stereo not drawn)	1%	-11%	-8%	-3%	3%
Cc1cc(C(=O)O[C@H]2[C@H](C)NS(=O)(=O)[C@H]3C[C@@H]4C=C[C@]23O4)cc([N+](=O)[O-])c1	1%	-27%	.	-13%	3%
COC(=O)[C@@]12C[C@@H](CC(=O)N3CCSCC3)C(=O)N(Cc3ccco3)C1=CCC(C)(C)C2	.	?	.	-1%	.
COc1ccc(-c2cc(NC=O)c3ncc(-c4cc(OC)c(OC)c(OC)c4)n3c2)cc1	.	0.21µM*	.	0.15µM*	.
CCOc1ccccc1CN1CCNC(=O)C1CC(=O)NC1CCCCCCC1 (stereo not drawn)	.	?	.	29µM*	-1%
COc1ccc(OC)c(S(=O)(=O)NC2CCSc3ccccc32)c1 (stereo not drawn)	3%	-21%	4%	-7%	1%
COc1cc(OC)c(C2SCCN2S(=O)(=O)c2ccc(F)cc2)cc1OC (stereo not drawn)	7%	15µM*	-1%	13µM*	-4%
CCOC(=O)c1c(CC(C)C)csc1NC(=O)COC(=O)c1ccc(O)cc1	-14%[0.505 µM]	18µM*	.	23µM*	4%

Compound activity deposited in PubChem by National Center for Advancing Translational Sciences (NCATS).
